Assay outcomes: PubChem, The Scripps Research Institute Molecular Screening Center
ASK1 inh: ASK1 kinase inhibitors, primary screen, biochemical, AlphaScreen. AID 1159602, 2016. AlphaScreen MKK6 phosphorylation by ASK1, luminescence. Mitogen-activated protein kinase kinase kinase 5 (Homo sapiens), Q99683. 0.99% of 22,000 active. inhibition, % at 7.44 µM; in the data active = inhibition above about 35%
ULK1 inh: ULK1 kinase inhibitors, primary screen, biochemical, AlphaScreen; AlphaScreen Atg13 phosphorylation by ULK1, luminescence; 1.9% of 30,000 active; Serine/threonine-protein kinase ULK1 (Homo sapiens), O75385; inhibition, % at 5.96 µM; in the data active = inhibition above about 43%
Target sequence (O75385 whole entry, looked up): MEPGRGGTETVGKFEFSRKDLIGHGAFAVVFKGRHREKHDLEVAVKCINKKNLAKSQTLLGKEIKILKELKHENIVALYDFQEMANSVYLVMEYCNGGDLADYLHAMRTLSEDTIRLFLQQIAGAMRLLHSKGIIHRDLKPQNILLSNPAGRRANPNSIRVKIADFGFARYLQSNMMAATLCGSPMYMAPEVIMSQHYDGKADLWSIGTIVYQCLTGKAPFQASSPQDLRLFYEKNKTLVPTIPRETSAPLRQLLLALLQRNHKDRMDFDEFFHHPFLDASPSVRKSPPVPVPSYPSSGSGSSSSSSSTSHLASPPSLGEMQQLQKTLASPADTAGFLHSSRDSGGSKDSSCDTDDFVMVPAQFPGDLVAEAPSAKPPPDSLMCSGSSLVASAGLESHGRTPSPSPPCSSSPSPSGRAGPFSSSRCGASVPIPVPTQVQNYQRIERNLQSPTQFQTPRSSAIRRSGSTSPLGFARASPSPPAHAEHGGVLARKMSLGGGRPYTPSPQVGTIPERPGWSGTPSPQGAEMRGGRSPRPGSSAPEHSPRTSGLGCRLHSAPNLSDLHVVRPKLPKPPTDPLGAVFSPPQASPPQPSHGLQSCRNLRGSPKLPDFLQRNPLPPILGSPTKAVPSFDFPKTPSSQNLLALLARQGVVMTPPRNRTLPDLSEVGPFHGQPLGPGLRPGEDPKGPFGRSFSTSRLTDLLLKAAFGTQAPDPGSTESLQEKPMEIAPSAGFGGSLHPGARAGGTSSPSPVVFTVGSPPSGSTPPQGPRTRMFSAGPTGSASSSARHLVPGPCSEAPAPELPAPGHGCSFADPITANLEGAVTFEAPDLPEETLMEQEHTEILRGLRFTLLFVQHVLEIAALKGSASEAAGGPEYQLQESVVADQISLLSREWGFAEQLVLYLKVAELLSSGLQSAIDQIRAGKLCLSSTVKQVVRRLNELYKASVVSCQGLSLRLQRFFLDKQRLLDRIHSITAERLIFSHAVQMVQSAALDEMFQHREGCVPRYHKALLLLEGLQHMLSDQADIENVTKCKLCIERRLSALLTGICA
Numbers stand for hits; 0 = inactive; - = not tested or not shown. A selection: hits, their analogues and other compounds. The true share with any hit is near 2.5%.

SMILES | ASK1 inh | ULK1 inh
COc1ccc2c(c1)CC(C(=O)Nc1ccc(-c3cn[nH]c3C)cc1OC(C)C(N)=O)CO2 (centres undefined) | 0 | 0
CNC(=O)c1ccccc1Nc1cc(Nc2ccc(N3CCOCC3)cc2F)ncc1C(F)(F)F | 0 | 89
CC(C)n1c(Nc2ccccc2)nc2c(NC3CCN(Cc4ccccc4)CC3)ncnc21 | 0 | 0
O=C(Nc1ccc(N2CCOCC2)cc1)C1CCN(c2ccc(Nc3ccc(N4CCOCC4)cc3)nn2)CC1 | 0 | 0
CNC(=O)c1ccccc1Nc1cc(Nc2ncccc2C)ncc1C(F)(F)F | 0 | 62
CC(C)n1cnc2c(Nc3ccccc3)nc(Nc3cnccn3)nc21 | 0 | 0
O=C(NCCc1ccc(O)cc1)c1ccc2nc(-c3ccc(C(=O)NC4CC4)cc3)sc2c1 | 0 | 0
Cc1ncn(-c2ccc(Nc3ncc4cccc(-c5cn[nH]c5)c4n3)cc2)n1 | 0 | 44
CCNc1ncc(C(=O)Nc2cc(OC)c(OC)c(OC)c2)s1 | 0 | 0
FC(F)(F)c1ccc(Cn2cnc3c(NC4CC4)nc(Nc4ccc(N5CCOCC5)cc4)nc32)cc1 | 0 | 0
Oc1ccc(CCNc2nc(Nc3ccccc3)nc3c2ncn3-c2ccccc2)cc1 | 0 | 0
Nc1ccc(O)c(C(=O)O)c1 | - | 55
O=C(Nc1cc(-c2ccncc2)c[nH]c1=O)C(O)c1ccc(Cl)cc1 (centres undefined) | 0 | 0
O=C(Cc1ccc(F)cc1)Nc1ccc(-n2ncc3ccc(-c4nn[nH]n4)cc32)cc1 | 0 | 0
CCc1c(C)nc(-n2nc(C)cc2NC(=O)C(CC)c2ccccc2)[nH]c1=O (centres undefined) | - | 0
O=C(NCCN1CCOCC1)c1ccc2nc(-c3csc4ccccc34)sc2c1 | 0 | 0
NC(=O)c1ccccc1Nc1cc(NC(=O)Cc2ccc3ccccc3c2)ncc1C(F)(F)F | 0 | 0
Cc1nn(C)c(C)c1-c1nc(C(=O)NCCN(C(C)C)C(C)C)cs1 | 0 | 0
CC(C)N(CCNc1nc(NCCCN2CCCC2=O)nc2nc[nH]c12)C(C)C | 0 | 0
COc1cc(-c2cn[nH]c2)cc2c(=O)[nH]c(C3COc4ccc(Cl)cc4C3)nc12 (centres undefined) | 0 | 0
O=C(N/N=C\C=C\c1ccc(Br)cc1)c1ccc2c(c1)OCO2 | - | 0
CN1CCC(N(C(=O)/C=C/c2ccccc2)C2CCN(Cc3ccccc3)CC2)CC1 | - | 0
CCn1cc(-c2ccc3cnc(Nc4ccc(-n5cnc(N6CCOCC6)n5)cc4)nc3c2Cl)cn1 | 0 | 78
CNC(=O)c1ccccc1Nc1cc(Nc2cccnc2)ncc1C(F)(F)F | 0 | 61
NC(=O)c1ccccc1Nc1cc(Nc2ccc(-n3cnc(N4CCOCC4)n3)cc2)ncc1C(F)F | 0 | 51
SMILES | ASK1 inh | ULK1 inh
COc1cc(NC(=O)c2cnc(Nc3ccncn3)s2)cc(OC)c1OC | 0 | 0
COc1ccc(N2CCOCC2)cc1Nc1cc(Nc2ccccn2)c(C(F)(F)F)cn1 | 0 | 0
CCCCC(CC)CCC(CC(C)C)OS(=O)(=O)O (centres undefined) | - | 95
Cc1nccn1CC1CCc2c(c3ccccc3n2C)C1=O (centres undefined) | - | 0
O=C1CCCN1CCCNc1nc(Nc2ccccc2)nc2nc[nH]c12 | 0 | 46
Cc1cc(N)nc(N2CCC(N3CCOCC3)CC2)n1 | 0 | 49
COc1cc(Nc2nc(Nc3ccccc3)c3ncn(CCN4CCCC4=O)c3n2)cc(OC)c1OC | 0 | 0
COc1cc(Nc2nc(Nc3ccc(N4CCOCC4)cc3)c3ncn(CCN4CCCC4=O)c3n2)cc(OC)c1OC | 0 | 0
OCCNc1nc(Nc2ccccc2)nc2c1ncn2-c1ccccc1 | 0 | 0
NC(Cc1ccccc1)c1nc2ccc(-c3cncc4ccccc34)cc2[nH]1 (centres undefined) | 0 | 57
CNC(=O)c1ccccc1Nc1cc(Nc2ccc3[nH]cc(C4=CCNCC4)c3c2)ncc1C(F)(F)F | 0 | 0
CCCNc1nc(N2CCN(c3ccccn3)CC2)nc2c1ncn2-c1ccsc1 | 0 | 0
CCCNC(=O)Nc1cnn(-c2cccc(C(=O)Nc3ccc(N4CCOCC4)cc3)c2)c1 | 0 | 0
CNC(=O)c1ccccc1Nc1cc(Nc2ccc(OC3CCN(C)CC3)cc2OC)ncc1C(F)(F)F | 0 | 95
Oc1cccc2c1CC=CC2 | - | 0
COc1cc2nc(NCCCN3CCCC3=O)nc(NCCN(C(C)C)C(C)C)c2cc1OC | 0 | 0
Clc1cnc(Nc2ccc(-n3cnc(N4CCOCC4)n3)cc2)nc1-c1cn[nH]c1 | 0 | 77
O=C(NC1CC1)c1ccc(-c2cc(Nc3ccccc3)ncn2)cc1 | 0 | 0
COC(=O)c1ccc(/C=C/C(=O)c2ccc3c(c2)OCCO3)cc1 | - | 43
CNC(=O)c1ccccc1Nc1cc(Nc2ccc3[nH]cc(C(=O)C(=O)N(C)C)c3c2)ncc1C(F)(F)F | 0 | 75
CNC(=O)c1ccccc1Nc1cc(Nc2ccc(N3CCOCC3)cc2)ncc1C(N)=O | 0 | 85
CC(=O)Nc1ccc(Nc2nc(Nc3cnccn3)nc3c2ncn3C(C)C)cc1 | 0 | 61
O=C(Nc1ccc(N2CCOCC2)cc1)c1cnc(Nc2ccc3ncccc3c2)s1 | 0 | 0
Cc1noc(C)c1-c1cccc(C(=O)NCCO)n1 | 0 | 0
CN1CCN(C(=O)c2ccc(-c3cccc(C(=O)NCc4ccccc4)n3)cc2)CC1 | 0 | 70
SMILES | ASK1 inh | ULK1 inh
FC(F)(F)c1cccc(CNc2nc(Nc3ccc(N4CCOCC4)cc3)nc3c2ncn3-c2ccccc2)c1 | 0 | 0
O=C(NC1CC1)c1csc(Nc2ccccc2)n1 | 0 | 0
Cc1cnc(Nc2ccccc2)nc1Nc1ccc(N2CCOCC2)cc1 | 0 | 0
COc1cc(NC(=O)c2cccc(-n3cc(NC(=S)Nc4ccccc4Br)cn3)c2)cc(OC)c1OC | 0 | 0
O=C(Nc1ccc(Oc2ccccc2)cc1)c1cnc(Nc2ncccn2)s1 | 0 | 0
c1cc(-n2cnc(N3CCOCC3)n2)ccc1Nc1ncc2cc(-c3cn[nH]c3)ccc2n1 | 0 | 0
NCCc1ccc(O)c(O)c1 | - | 74
Cn1c(=O)c2[nH]c(SCC(=O)Nc3ccccc3[N+](=O)[O-])nc2n(C)c1=O | - | 0
CNC(=O)c1cccnc1Nc1cc(NC(=O)Cc2ccc(OC)cc2)ncc1C(F)(F)F | 0 | 43
N#Cc1cc(-c2ccnc(Nc3ccc(-n4cnc(N5CCOCC5)n4)cc3)n2)ccc1N1CCC(O)CC1 | 0 | 49
O=C1CCCN1CCCNc1nc(Nc2nccc3ccccc23)nc2c1ncn2Cc1ccc(C(F)(F)F)cc1 | 0 | 0
CNC(=O)c1ccccc1Nc1nc(Nc2ccc(-n3cnc(N4CCOCC4)n3)cc2)ncc1Cl | 0 | 0
O=C1CCCN1CCCNc1nc(NCCN2CCOCC2)c2ncn(C3CCCCC3)c2n1 | 0 | 0
Cn1c(Nc2nc(NCCOc3ccccc3)c3ncn(C4CCCCC4)c3n2)nc2ccccc21 | 0 | 52
FC(F)(F)c1ccc(Cn2cnc3c(NC4CCN(Cc5ccccc5)CC4)nc(Nc4ccc5ncccc5c4)nc32)cc1 | 0 | 0
CCn1c(=O)[nH]c2ncnc(-c3ccc(NC(=O)Nc4cccc(C(=O)NC(C)C)c4)cc3)c21 | 0 | 0
Cn1c(Nc2cc(NCCc3ccc(O)cc3)nc(N)n2)nc2ccccc21 | 0 | 0
O=C(NCc1ccccc1)c1ccc2cnc(Nc3ccc(-n4cnc(N5CCOCC5)n4)cc3)nc2c1 | 0 | 0
Cc1cc(Nc2ccc(N3CCOCC3)cc2)nc(N2CCN(Cc3ccc4c(c3)OCO4)CC2)n1 | 43 | 0
